# Reference: PubChem BioAssay (NCI)
# About 83,000 compounds went through this panel and 20% of them were active in at least one assay; those are over-represented in the sample as a whole.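 Results are percent growth after 48 hours of single-concentration exposure. 100 means growth as in untreated cells, lower positive values show inhibition; negative values down to -100 show cell death.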 Unmarked numbers belong to inactive results. Activity calls are given as the source filed them. How the source made its calls: active means growth percent below 10; inactive means the rest.
# Assays:
# Experiment in all cases: NCI-60 one-dose screen, 48 h (100 = growth as untreated, 0 = no growth, -100 = all killed)
# K-562 leukemia = conditions: 10 µM unless noted
# MALME-3M melanoma = conditions: 10 µM unless noted
# RXF 393 renal = conditions: 10 µM unless noted
# SF-295 CNS = conditions: 10 µM unless noted
# M14 melanoma = conditions: 10 µM unless noted
# SNB-75 CNS = conditions: 10 µM unless noted
# SNB-19 CNS = conditions: 10 µM unless noted
# SK-MEL-2 melanoma = conditions: 10 µM unless noted
# A498 renal = conditions: 10 µM unless noted
# HL-60(TB) leukemia = conditions: 10 µM unless noted
# CCRF-CEM leukemia = conditions: 10 µM unless noted
# SR leukemia = conditions: 10 µM
# OVCAR-8 ovarian = conditions: 10 µM unless noted
# OVCAR-4 ovarian = conditions: 10 µM unless noted
# SK-OV-3 ovarian = conditions: 10 µM unless noted
# IGROV1 ovarian = conditions: 10 µM
# BT-549 breast = conditions: 10 µM
# U251 CNS = conditions: 10 µM unless noted
# OVCAR-5 ovarian = conditions: 10 µM unless noted
# MDA-MB-435 melanoma = conditions: 10 µM unless noted
SMILES,growth (K-562 leukemia),growth (MALME-3M melanoma) [%],growth (RXF 393 renal),growth (SF-295 CNS),growth (M14 melanoma),growth (SNB-75 CNS),growth (SNB-19 CNS) [%],growth (SK-MEL-2 melanoma),growth (A498 renal),growth (HL-60(TB) leukemia),growth (CCRF-CEM leukemia),growth (SR leukemia) [%],growth (OVCAR-8 ovarian),growth (OVCAR-4 ovarian),growth (SK-OV-3 ovarian) [%],growth (IGROV1 ovarian) [%],growth (BT-549 breast),growth (U251 CNS),growth (OVCAR-5 ovarian) [%],growth (MDA-MB-435 melanoma)
N#CC1c2ccccc2C=CN1C(=O)c1ccc(N(CCCl)CCCl)cc1 (stereo unspecified),65.8%,85.4,89.7%,90.6%,116%,79.6%,82.4,104%,106%,65.9%,87%,86.6,85.7%,96.7%,97.3,98.2,89.8%,–,–,–
CC(C)CCC[C@@H](C)[C@H]1CC[C@H]2[C@@H]3CC=C4C[C@@H](OC(=O)Cc5ccc(N(CCCl)CCCl)cc5)CC[C@]4(C)[C@H]3CC[C@]12C,90.4%,–,–,119%,108%,103%,–,94.6%,132%,86.9%,120%,101,99.8%,114%,114,–,–,109%,98.2,–
CC[C@H](C)[C@H](NC(=O)Nc1ccccc1)C(=O)N(C)[C@H](C[C@@H](OC(C)=O)c1nc(C(=O)N[C@@H](Cc2ccccc2)C[C@H](C)C(=O)OC)cs1)C(C)C,15.7%,41.4,0.067% (active),4.42% (active),-7.55% (active),5.16% (active),45,-15% (active),-15.6% (active),-17.2% (active),9.52% (active),11.2,–,31.5%,25.4,22.2,2.56% (active),7.23% (active),28.9,-36.7% (active)
NC(=O)C(Br)CBr (stereo unspecified),-50.1% (active),–,–,81.1%,-88.3% (active),103%,80.1,-85.3% (active),103%,-23.2% (active),-12.1% (active),–,-24.1% (active),-100% (active),80,–,–,26.9%,–,-73.3% (active)
O=S(=O)(F)c1ncnc2nc[nH]c12,92.3%,100,101%,104%,100%,87.3%,93.4,85.8%,97.2%,97.2%,101%,–,100%,102%,94.7,103,100%,98.5%,90.7,100%
NC(Cc1ccc2c(c1)OCO2)c1ccc2c(c1)OCO2 (stereo unspecified),96.5%,–,–,96.8%,102%,–,93.6,107%,92.1%,108%,98.2%,83.9,102%,101%,108,–,–,107%,109,–
CC(C)N=C(NC(C)C)N1CC1,124%,124,122%,102%,128%,95.4%,115,112%,116%,104%,116%,122,108%,104%,115,123,114%,105%,106,103%
OC1(c2ccccc2F)c2ccccc2C2=NCCN21 (stereo unspecified),88.7%,97.2,-10.4% (active),91.8%,107%,104%,108,94.6%,105%,83.8%,93%,90.9,104%,107%,105,79.4,110%,104%,98.6,110%
O=C(N/N=C/c1ccc(N(CCCl)CCCl)cc1)c1cc(=O)[nH]c(=O)[nH]1,–,101,95.2%,87.2%,–,92.8%,–,109%,93.7%,–,66.5%,–,93.5%,109%,–,83.9,96.8%,98.2%,134,116%
